Z-score data for 10 molecules are collected here from PubChem BioAssay.

Molecules are shown by their SMILES.

A short description of this experiment: hepatitis C replication reporter changes, two-sided – Huh7 cells, luciferase reporter, HCV replication inhibitor project, primary screen (AID 1109).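 Further: huh7 hepatoma cells harbouring a luciferase neomycin HCV replicon reporter; luciferase luminescence as measure of HCV replicon replication; test concentration not given here.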 Particulars: Huh7 HCV replicon luciferase reporter, 48 h; higher = more signal. In general terms: Reporter assays use an easily measured gene product as a stand-in for the process of interest.
Turning to `C=CC[C@@]1(C(=O)N2CCOCC2)N=C(c2ccc(OCCCO)cc2)O[C@@H]1c1ccccc1`, the z-score was -0.802. In the case of `COc1cc2c(cc1OC)CN(C(=O)[C@H]1[C@@H]3C(=O)O[C@@H](c4ccccc4)[C@@H](c4ccccc4)N3[C@@H](c3ccc(O)cc3)[C@]13C(=O)Nc1ccc(C#CC4(O)CCCCCC4)cc13)CC2` it was -1.47. With `O=C/C=C/c1ccccc1Cl` the figure was 1.03; with `C=CCC(OC(C)=O)[C@@H]1[C@@H](N(Cc2cccc3ccccc23)C(=O)Cc2ccc(F)cc2)c2cc(OCCCO)ccc2N1C(=O)Cc1ccc2ccccc2c1` (stereo not given in full), 0.874; with `CC(=O)NCCCC[C@@H]1NC(=O)[C@@H]2C[C@H](C(=O)NCCCCCNC(=O)CS)[C@H](c3ccc(O)cc3)N2C1=O`, 1.22. The molecule `C[N+](C)(C)CCCCNC(=O)[C@@H]1C[C@@H]2C(=O)N3CCC[C@H]3C(=O)N2[C@@H]1c1cccc(OCCO)c1` returned a z-score of 0.0741. `O=C(NCC(O)CO)[C@]1(Cc2ccccc2)N=C(c2ccc(OCCCO)cc2)O[C@@H]1c1ccccc1` (stereo not given in full) returned a z-score of -0.378. Regarding `COC(=O)Cn1c(C(=O)N2CCCC2)cc2c1C[C@H]1CN(C(=O)c3ccccc3)[C@@](Cc3ccccc3)(C(=O)OC)[C@@H]21`, the z-score was -1.02. With `CCOC(=O)[C@H]1C/C=C/C[C@H](C(=O)OCC)C(=O)O[C@H]2[C@@H](OC)O[C@H](CO)[C@@H](OC(=O)Nc3ccc(Br)cc3)[C@@H]2OC1=O` the figure was -3.56; with `CO[C@@H]1COC(=O)[C@@H]2CCCN2C(=O)CC=C[C@@H](C)[C@H](OC)COC(=O)[C@@H]2CCCN2C(=O)CC=C[C@H]1C`, 0.47.
